# From the supplement of paper PMC12024424
# Structures can show the parent of a compound that is named as a salt.
# System: Staphylococcus aureus Sa2 (MRSA, cystic fibrosis isolate)
# Assay: growth reduction vs untreated control (OD550); higher = stronger antibacterial activity
# Settings: 0.1 mM; 24 h
# Procedure: (§1)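 Single-dose screen of the MedChem Express Drug Repurposing Library (0.1 mM, 1% DMSO) against planktonic MRSA S. aureus Sa2 (CF isolate) in TSB in 96-well plates, 37 °C aerobic, 24 h. Assays were run in triplicate and repeated twice.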
row,SMILES,growth reduction
1,CC(C)(C)c1nc(-c2cccc(NS(=O)(=O)c3c(F)cccc3F)c2F)c(-c2ccnc(N)n2)s1 [Dabrafenib (Mesylate)],98.3%
2,C=CCc1ccc(O)c(-c2cc(CC=C)ccc2O)c1 [Magnolol],100%
3,CCN(CC)CCNC(=O)c1c(C)[nH]c(/C=C2\C(=O)Nc3ccc(-c4csc(-c5ccccc5)n4)cc32)c1C [Amcasertib],100%
4,Cc1cc2c(F)c(Oc3ncnn4cc(OC[C@@H](C)OC(=O)[C@H](C)N)c(C)c34)ccc2[nH]1 [Brivanib (alaninate)],100%
5,Cc1cc2c(cc1CC(=O)c1sccc1S(=O)(=O)Nc1onc(C)c1Cl)OCO2 [Sitaxsentan (sodium)],98%
6,CCCCc1nc(-c2ccc(OCCCN(CC)CC)cc2)cn1-c1ccc(Oc2ccc(Cl)cc2)cc1 [Azeliragon],100%
7,CSc1ccc(C(=O)/C=C/c2cc(C)c(OC(C)(C)C(=O)O)c(C)c2)cc1 [Elafibranor],91.6%

# System: Staphylococcus aureus Sa2 (MRSA, cystic fibrosis isolate)
# Assay: growth reduction vs untreated control (viable cell count); higher = stronger antibacterial activity; extreme values may be limits of the assay
# Settings: 0.1 mM; 24 h
# Procedure: as §1
row,SMILES,growth reduction
1,C[C@H]1Cc2c([nH]c3cc(Cl)c(F)cc23)[C@@]2(N1)C(=O)Nc1ccc(Cl)cc12 [Cipargamin],100%
2,Cc1cccc(Nc2ccccc2C(=O)O)c1C [Mefenamic acid],100%
3,O=c1[nH]cnc2c1cnn2[C@@H]1O[C@H](CO)[C@@H](O)[C@H]1O [Allopurinol riboside],100%
4,CC(=C(CCOC(=O)C(C)C)SSC(CCOC(=O)C(C)C)=C(C)N(C=O)Cc1cnc(C)nc1N)N(C=O)Cc1cnc(C)nc1N (stereo in doubt) [Sulbutiamine],97%
5,CC(OC(=O)c1ccc(Cc2c(O)c3ccccc3oc2=O)cc1)(C(F)(F)F)C(F)(F)F [Tecarfarin],100%
6,Cc1c(Cl)cccc1Nc1ccccc1C(=O)O [Tolfenamic Acid],99%
7,Cc1nc2c([nH]1)-c1ccccc1N(C(=O)c1ccc(NC(=O)c3ccccc3-c3ccccc3)cc1)CC2 [Conivaptan (hydrochloride)],100%
8,C=CC(=O)Nc1cc(Nc2nccc(-c3cn(C4CC4)c4ccccc34)n2)c(OC)cc1N(C)CCN(C)C [Almonertinib (hydrochloride)],100%
9,CC1=C(C)C(=O)C(CCCCCCCCCC[P+](c2ccccc2)(c2ccccc2)c2ccccc2)=CC1=O [Visomitin],100%
10,CCC(c1ccccc1)c1c(O)c2ccccc2oc1=O (stereo unspecified) [Phenprocoumon],95%
11,C1CCC(C(CC2CCCCN2)C2CCCCC2)CC1 (stereo unspecified) [Perhexiline maleate],100%
12,CCCc1nc2c(C)cc(-c3nc4ccccc4n3C)cc2n1Cc1ccc(-c2ccccc2C(=O)O)cc1 [Telmisartan],100%
13,CC(C)COc1ccc(CNC(=O)N(Cc2ccc(F)cc2)C2CCN(C)CC2)cc1 [Pimavanserin tartrate],100%
14,Cc1c(Cl)c(C)[n+]([O-])c(Cl)c1-c1noc(-c2cc(O)c(O)c([N+](=O)[O-])c2)n1 [Opicapone],100%
15,CCOC(=O)Nc1ccc(NCc2ccc(F)cc2)nc1N [Flupirtine (Maleate)],96%
16,Clc1ccc(CSC(Cn2ccnc2)c2ccc(Cl)cc2Cl)cc1 (stereo unspecified) [Sulconazole (nitrate)],100%
17,CCCCc1oc2ccc(NS(C)(=O)=O)cc2c1C(=O)c1ccc(OCCCN(CCCC)CCCC)cc1 [Dronedarone],100%
18,CC(C)(C)NC(=O)N[C@H](C(=O)N1C[C@H]2[C@@H]([C@H]1C(=O)NC(CC1CCC1)C(=O)C(N)=O)C2(C)C)C(C)(C)C (stereo partly specified) [Boceprevir],92%
19,CNC(=O)c1cc(Oc2ccc(NC(=O)Nc3ccc(Cl)c(C(F)(F)F)c3)c(F)c2)ccn1 [Regorafenib (monohydrate)],98%
20,COc1cc2/c(=N/c3ccc(Br)cc3F)nc[nH]c2cc1OCC1CCN(C)CC1 [Vandetanib],100%
21,Nc1ncccc1-c1nc2ccc(-c3ccccc3)nc2n1-c1ccc(C2(N)CCC2)cc1 [Miransertib],95%
22,CC(C)OC(=O)CCC/C=C\C[C@@H]1[C@@H](/C=C/[C@@H](O)COc2cccc(C(F)(F)F)c2)[C@H](O)C[C@@H]1O [Travoprost],100%
23,COc1cc2c(Oc3ccc(NC(=O)C4(C(=O)Nc5ccc(F)cc5)CC4)cc3F)ccnc2cc1OCCCN1CCOCC1 [Foretinib],99%
24,CC/C(=C(\c1ccccc1)c1ccc(OCCN(C)C)cc1)c1ccccc1 [Tamoxifen],100%
